The list is not random: actives were taken first. Their share in the collection is about 7.1%.
ELG1 genotoxic: induces genotoxicity in HEK293T cells with luciferase-tagged ELG1 | Potency, µM (series often up to 46 µM), without a hit: at the highest dose activity change, positive = activation, usual class: activators | actives 1.3% (n = 330,000) | HEK293T ELG1-luciferase reporter, luminescence, 16 h; note: % of control where 0% means no effect; nearly all actives have a fitted effect of over 60% in size
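Luminescence read-out: rising ELG1-luciferase signal, reflecting elevated ELG1 protein under genetic stress, flags genotoxic compounds. Cells were treated for 16 hr at 37 °C before ONE-Glo detection.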
SW480 rerep: DNA re-replication induction in SW480 cells | SW480 DNA re-replication, Hoechst DNA content imaging, 48 h | Potency, µM (titrated, usually from 46.1 µM), for the others: at the highest dose re-replication activation, hits mostly activators | actives 1.8% (n = 340,000) | AID 624297; note: % of control where 0% means no effect; nearly all actives have a fitted effect of over 55% in size
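DNA re-replication was detected as more nuclei of elevated Hoechst intensity after 48 hr exposure to compound (23 nL pinned per well of 250 cells).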
MCF10A rerep: induces DNA re-replication in MCF 10a normal breast cells; MCF 10A DNA re-replication, Hoechst nuclear intensity, 48 h; Potency, µM (series often up to 46.1 µM), inactives show at the top dose activity, positive = re-replication, usual class: activators; actives 2.9% (n = 350,000); note: % of control where 0% means no effect; nearly all actives have a fitted effect of over 50% in size
A-T KAP1 phos: potential ataxia-telangiectasia treatments restoring KAP-1 phosphorylation; F2112 A-T fibroblasts, KAP-1 phosphorylation AlphaLISA; neocarzinostatin DNA damage 30 min before lysis; Potency, µM (series often up to 57.5 µM), for inactives: at the top dose activation, actives largely listed as activators; actives 0.19% (n = 320,000); AID 485349; note: % of control where 0% means no effect; nearly all actives have a fitted effect of over 45% in size
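ATM-like activity read as KAP-1 phosphorylation via AlphaLISA donor/acceptor antibody pairs after lysis and 6 hr at 25C. Cells were ATM-null patient fibroblasts (F2112, hTERT), dosed 60 min, then exposed to the DSB inducer NCS for 30 min.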
p53 reactivator: mutant p53 re-activation in reporter cells | actives 0.063% (n = 320,000) | Potency, µM (top dose mostly 92.2 µM), for inactives: at the highest dose activity change, positive = activation, hits mostly activators | H1299 p53-A138V BP100-luciferase reporter, luminescence, 24 h; note: % of control where 0% means no effect; nearly all actives have a fitted effect of over 45% in size
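H1299 (p53-null), stable ts p53-A138V + BP100-Luc; 1000 cells/well, Opti-MEM/10% FBS; cpd 4 pt, 1:5; 24 h, 37 deg C, 5% CO2; detection reagent 10 min RT; luminescence.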
ELG1 repair inh: ELG1-dependent DNA repair inhibition; HEK293T ELG1-luciferase reporter, luminescence, 16 h; DNA damage induced by 5-fluorouridine; Potency, µM (series often up to 46.1 µM), inactives show at the highest dose activity change, negative = inhibition, actives largely listed as inhibitors; actives 2.3% (n = 330,000); AID 504467; note: % is set by controls: 0 for no effect and ±100 for the full control effect; nearly all actives have a fitted effect of over 55% in size
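Cells (2,000 per well) received 5-fluorouridine plus test compound or DMSO and were incubated 16 hr at 37 °C, 5% CO2. Luciferase activity was read by luminescence 30 min after ONE-Glo addition; signal suppression marked inhibition of damage-induced ELG1 function.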
An asterisk follows results filed as active; u = inconclusive; x = not tested or not shown; [ ] = another dose, or the depositor's remark. Calls come from the whole dose curve; as a rule, active = well fitted curve in the direction sought with a large enough effect; inconclusive = small, poorly fitted or top-dose-only effect, or another doubt; inactive = no such curve, though single readings can be large; an effect the other way counts as inactive or inconclusive. Potency is the fitted concentration of half-maximal effect.

SMILES	ELG1 genotoxic	SW480 rerep	MCF10A rerep	A-T KAP1 phos	p53 reactivator	ELG1 repair inh
COC(=O)c1ccc(COc2ccccc2/C=N/NS(=O)(=O)c2ccc(C)cc2)cc1	0%	u	3%	-3%	6%	-25%
CNC(=O)c1c(NC(=O)CCS(=O)(=O)c2ccc(C)cc2)sc(C)c1C	0%	2%	-4%	3%	6%	19%
Cn1nc(-c2ccc(Cl)cc2)c2cc(C(=O)NC3CC3)sc21	6%	u	6.5µM*	1%	1%	-17%
CCN(CC)CCOC(=O)c1ccc(N/C=C(/C#N)c2nc(-c3ccc(OC)c(OC)c3)cs2)cc1	0%	23µM*	18µM*	7%	2%	7%
CCOc1ccc(NC(=O)c2cccs2)c([N+](=O)[O-])c1	u	-3%	-1%	7%	u	u
COC(=O)c1[nH]c2ccccc2c1NC(=O)CN1CCN(Cc2ccc3c(c2)OCO3)CC1	-10%	-3%[9.22 µM]	-1%	8%	-8%	4.6µM*
Cc1ccc2nc3c(cc(C(=O)NCc4ccccc4)c(=N)n3CCCn3ccnc3)c(=O)n2c1	x	5.2µM*	8.2µM*	x	x	x
O=C(Nc1ccc2oc(-c3cccc(F)c3)nc2c1)c1ccccc1F	21µM*	u	u	5%	-1%	u
COc1ccc(NC(=O)Nc2cccc3c2O[C@H](CN(C)S(=O)(=O)c2ccc(OC)cc2)[C@@H](C)CN([C@H](C)CO)C3=O)cc1	-6%	2%	0%	3%	-4%	21µM*
N=c1c2c(-c3ccccc3)c(-c3ccccc3)oc2ncn1CCCN1CCOCC1	1%	u	12µM*	-5%	-12%	-7%
COc1ccc(NS(=O)(=O)c2cccc(C(=O)NNC(=O)c3cncc(Br)c3)c2)cc1	-1%	0%	8%	-3%	5%	2%
NNC(=O)CSc1cccc2cccnc12	3%	-150%	-42%	-6%	-9%	-9%
O=C1C=CC(=O)N1c1ccc(OC(F)F)cc1	-6%	23µM*	u	u	-16%	21µM*
CC(C)c1ccc(NC2CCCN(C(=O)CC3CCCC3)C2)cc1 (stereo unspecified)	-5%	-8%	-1%	-3%	11%	0%
Cc1cc(C(=O)Nc2nnc(C3CCCCC3)s2)no1	x	-8%	-3%	x	x	x
COc1cc2nc(N3CCN(c4cc(C)ccc4C)CC3)nc(N)c2cc1OC	-6%	u	6.5µM*	-13%	-11%	u
[O]=[Bi][O]C(=O)[O][Bi]=[O]	x	-3%	0%	x	x	x
CCCc1cc(=O)oc2cc(C)cc(OCC(=O)Nc3ccc(CN4CCOCC4)cc3)c12	-17%	-15%	u	-14%	-10%	15µM*
C=CCn1c(C)cc(C(=O)CSc2nnc(-c3cccc(S(=O)(=O)N(CC)CC)c3)o2)c1C	-1%	6%	18%	-2%	-2%	16µM*
O=C(Cn1cc(SCc2ccc(Cl)cc2)c2ccccc21)N1CCOCC1	1%	9%	u	2%	u	u
Cc1ccc(-c2c(C#N)c(N)n3c(nc4ccccc43)c2C#N)cc1	-28%	18µM*	18µM*	-4%	14%	18µM*
CCOc1ccc(NC(=O)/C(C#N)=C\c2ccc(N3CCCC3)c(C)c2)cc1	x	u	29%	x	x	x
O=C(NCCn1cc(SCC(=O)N2CCOCC2)c2ccccc21)c1ccccc1	-3%	-3%	1%	4%	-2%	7%
COc1cccc(C(=O)Nc2nc3ccccc3[nH]2)c1	0.37µM*	2%[9.22 µM]	15%	x	6%	u
O=C(Cc1ccccc1)NCC(=O)N/N=C/c1ccc([N+](=O)[O-])s1	-15%	15µM*	5%	-1%	19%	u

Bioassay records from PubChem.
